{
  "source": "PubChem BioAssay AID463190",
  "about": "(Sanford-Burnham Center for Chemical Genomics, 2010)",
  "note": "About 7,300 (2.2%) of roughly 330,000 compounds were called active. The full list was thinned out, with actives kept by preference. Unmarked numbers belong to inactive results.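 Rule for the calls: active = inhibition of at least 40%; inactive = the rest.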",
  "data": [
    {"assay": "growth inhibition of tim10-1 ts yeast – luminescence, uHTS, primary screen (AID 463190);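 note: mutant grown at 25 °C; 0% = DMSO wells with yeast and 100% = wells holding no yeast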", "conditions": "S. cerevisiae tim10-1 ts strain growth, BacTiter-Glo, 24 h; at 20 µM; stronger effect = higher value", "values": [
      {"smiles": "COCC1CCN(C(=O)C2CCC(=O)N(CC3CCCCC3)C2)CC1", "note": "(stereo not drawn)", "inhibition": "-9.11%"},
      {"smiles": "CC(C)(C)CN1CCNC(=O)C1CC(=O)NC1Cc2ccccc2C1", "note": "(stereo not drawn)", "inhibition": "16.6%"},
      {"smiles": "CCOC(=O)C1=C(C)N=c2s/c(=C\\C(=O)OC)c(=O)n2C1c1ccc(OC)cc1", "note": "(stereo not drawn)", "inhibition": "42.2% (active)"},
      {"smiles": "CCOC(=O)Cc1csc(SCc2cc(=O)oc3cc(O)ccc23)n1", "inhibition": "12.7%"},
      {"smiles": "Cc1ccc(NS(=O)(=O)c2c(C)[nH]c(=O)[nH]c2=O)cc1C", "inhibition": "0.26%"},
      {"smiles": "Cc1n[nH]c(=O)c2c(NC(=O)COC(=O)c3ncc(Cl)c(Cl)c3Cl)oc(C)c12", "inhibition": "10.5%"},
      {"smiles": "COc1ccc(OC)c(C2C3=C(N=c4s/c(=C\\c5cccc(O)c5)c(=O)n42)c2ccccc2CC3)c1", "note": "(stereo not drawn)", "inhibition": "22%"},
      {"smiles": "CCCc1nn2c(=O)cc(CSCC(=O)Nc3cccc(C)c3)nc2s1", "inhibition": "5.18%"},
      {"smiles": "Cn1c(N)c(C(=O)COC(=O)/C=C/c2cccc(C(F)(F)F)c2)c(=O)n(C)c1=O", "inhibition": "17.7%"},
      {"smiles": "Cc1ccc(NC(=O)CCOc2ccccc2)cc1S(=O)(=O)Nc1ccccc1Cl", "inhibition": "43.7% (active)"},
      {"smiles": "Clc1ccc(-c2csc(-c3ccncc3)n2)cc1", "inhibition": "24.5%"},
      {"smiles": "CCOC(=O)CSc1nc2c(c(=O)n(C)c(=O)n2C)n1Cc1ccccc1F", "inhibition": "10.3%"},
      {"smiles": "Cc1ccc(Nc2c(F)c(F)c(F)c(F)c2C(=O)O)c(C)c1", "inhibition": "-6.12%"},
      {"smiles": "CC1CCc2c(sc3nc4n(c(=O)c23)CCS4)C1", "note": "(stereo not drawn)", "inhibition": "40.6% (active)"},
      {"smiles": "COc1cccc(-n2c(=S)sc3c(=O)n(-c4ccccc4OC)c(SCC4OCCO4)nc32)c1", "inhibition": "4.35%"},
      {"smiles": "CCOC(=O)c1nnn(-c2nonc2-n2cccc2)c1CN1CCOCC1", "inhibition": "23.2%"},
      {"smiles": "O=C(/C=C/c1ccc(Cl)c([N+](=O)[O-])c1)c1cccnc1", "inhibition": "46.1% (active)"},
      {"smiles": "Cc1ccc(OC(=O)c2c(C)nn(-c3ccccc3)c2C)cc1", "inhibition": "25.6%"},
      {"smiles": "COc1cnc(-c2ccccn2)nc1Oc1ccc(C(C)(C)C)cc1", "inhibition": "35%"},
      {"smiles": "CC[C@H](C)C(=O)N[C@H]1CCCN1C(=O)/C=C/c1ccccc1", "inhibition": "-0.774%"},
      {"smiles": "COc1ccc2c(c1)cc1n2CCN=C1NN", "inhibition": "43.7% (active)"},
      {"smiles": "Cc1cccc(NC(=S)Nc2ccc3cn[nH]c3c2)c1", "inhibition": "15.4%"},
      {"smiles": "O=C(CCNS(=O)(=O)c1ccc(Br)cc1)NCC1CCCO1", "note": "(stereo not drawn)", "inhibition": "1.09%"},
      {"smiles": "CCOc1ccc(C(CC(=O)O)NC(=O)Cc2ccccc2)cc1OC", "note": "(stereo not drawn)", "inhibition": "-13.2%"},
      {"smiles": "CSc1cc(C)n(-c2ccccc2C)c(=S)c1C(C)=O", "inhibition": "-13.6%"},
      {"smiles": "CCc1noc(C)c1C(=O)Nc1nc2ccc(OC)cc2s1", "inhibition": "26.7%"},
      {"smiles": "C/C(N)=C(/C#N)C(=O)COC(=O)c1cc(-c2ccc(C)cc2)nc2ccccc12", "inhibition": "11.4%"},
      {"smiles": "CCOc1ccc(NC(=O)CN(C)C(=O)Cn2c(=O)cnc3ccccc32)cc1OCC", "inhibition": "-8.6%"}
    ]}
  ]
}
